Measurements from the supplement of paper PMC12340641.
Counter-ions that a name gives are not always drawn.

What was measured:
[1] = target: IKZF1 (dCK*-IKZF1 fusion in HEK293FT) (UniProt Q13422); assay: inhibition of IKZF1 HTRF signal (DMSO = 0%, pomalidomide 10 uM = 100%); higher = lower IKZF1 protein level; conditions: compound concentration: 5 uM, overnight (~20 h)
Summary of the method: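 For percent inhibition of IKZF1 signal, each plate was normalised to vehicle and to a reference degrader. Cells were HEK293FT stably expressing an IKZF1 fusion, plated at 2000/well in 384-well format and treated overnight at 37 °C with 5 μM compound, one well each. Lysates were probed overnight with a commercial HTRF total-IKZF1 antibody kit, with the 665/620 nm ratio background-subtracted and vehicle and degrader fixed at 0% and 100%.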

HEK293FT dCK*-only = assay: relative growth in counter assay (no AraC = 100%, AraC + DMSO = 0%); higher = more growth rescue independent of IKZF1; conditions: compound concentration: 5 uM; AraC concentration: 0.3 uM; overnight pretreatment + 4 days AraC
Summary of the method: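 HEK293FT cells carrying only an engineered kinase construct were plated at 300 per well (384-well) and given 5 μM compound 2 h later. Following overnight at 37 °C, a nucleoside suicide substrate (0.3 μM) plus medium was added for 4 days. Hoechst 33342-stained nuclei were imaged and counted on day 5, with 100% assigned to wells without suicide substrate and 0% to substrate plus vehicle on each plate.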

HEK293FT dCK*-IKZF1 = assay: relative growth recovery (pomalidomide 10 uM = 100%, DMSO = 0%); higher = more growth rescue (IKZF1 fusion degradation); conditions: compound concentration: 5 uM; AraC concentration: 0.3 uM; overnight pretreatment + 4 days AraC
Summary of the method: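 Means of duplicates from different days are given for growth recovery, normalised per plate against a reference degrader and vehicle. The reference degrader set the 100% level and vehicle the 0% level. HEK293FT cells stably expressing a deoxycytidine kinase–IKZF1 fusion (300/well, 384-well) received 5 μM compound 2 h after seeding and, after overnight at 37 °C, 0.3 μM of a nucleoside suicide substrate plus medium for 4 days. Nuclei stained with Hoechst 33342 were then counted by whole-well imaging on day 5.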

IKZF1 (dCK*-IKZF1 fusion in HEK293FT), sequence (Q13422 whole entry, looked up, the tested form may be a part): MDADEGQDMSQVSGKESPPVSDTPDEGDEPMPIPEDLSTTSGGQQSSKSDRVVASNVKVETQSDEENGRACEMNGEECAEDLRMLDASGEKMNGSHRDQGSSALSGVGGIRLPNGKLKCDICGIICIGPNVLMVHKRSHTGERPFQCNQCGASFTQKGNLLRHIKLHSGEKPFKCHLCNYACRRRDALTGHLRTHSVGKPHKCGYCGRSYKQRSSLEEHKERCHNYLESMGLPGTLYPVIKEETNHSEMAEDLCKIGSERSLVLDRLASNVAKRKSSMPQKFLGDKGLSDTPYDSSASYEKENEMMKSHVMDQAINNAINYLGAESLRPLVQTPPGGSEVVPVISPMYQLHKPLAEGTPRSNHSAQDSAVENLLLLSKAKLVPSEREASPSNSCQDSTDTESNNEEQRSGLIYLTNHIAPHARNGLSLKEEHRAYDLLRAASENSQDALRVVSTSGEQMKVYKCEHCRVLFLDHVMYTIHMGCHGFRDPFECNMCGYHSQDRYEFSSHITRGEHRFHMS

Compound | inhibition of IKZF1 HTRF signal [1] | relative growth in counter assay (HEK293FT dCK*-only) | relative growth recovery (HEK293FT dCK*-IKZF1)
CC(=O)Nc1cccc(Nc2ncnc(N3CCC(OCc4ccc(OC(F)(F)F)cc4)CC3)n2)c1C | 4.12% | -5.23% | 1.55%
CCN(CC)CCCC(C)Nc1ccnc2cc(Cl)ccc12 (stereo not drawn) [Chloroquine Diphosphate] | -13.4% | 1.31% | 0.365%
Cc1cc(C2CCCCC2)n(O)c(=O)c1 | -23.8% | -24.9% | -10.6%
Oc1c(I)cc(I)c2cccnc12 | -30.6% | -11.2% | -3.46%
O=C(CSc1nnc2c(n1)[nH]c1ccccc12)Nc1ccc(Cl)cn1 | 4.2% | -5.82% | 1.11%
Oc1ccc(Cl)c2cccnc12 | -32.6% | -6.2% | -1.79%
COC(=O)Nc1nc2cc(SC(C)C)ccc2[nH]1 [methiazole] | 36.1% | -32.7% | -10.8%
O=C(/C=C/c1ccc2ccccc2n1)c1ccncc1 | -36.5% | -35.1% | -15%
CN(C)CCN1C(=O)c2cccc3cc(N)cc(c23)C1=O [Amonafide] | 27.6% | -32.4% | -11.7%
Cc1cc(N)c2ccccc2[n+]1CCCCCCCCCC[n+]1c(C)cc(N)c2ccccc21 | -29.5% | -14.5% | -3.15%
Cn1c(=O)n(-c2ccc(C(C)(C)C#N)cc2)c2c3cc(-c4cnc5ccccc5c4)ccc3ncc21 [Dactolisib (BEZ235, NVP-BEZ235)] | 46.7% | -20.5% | -7.88%
Cc1noc(C)c1-c1ccc(-c2cc(C(N)=O)c(NC(N)=O)s2)c(O[C@H]2CCNC2)c1 | -26% | 4.03% | 3.93%
CC(C)(C)c1ccc(/C=C/C(=O)Nc2ccc3c(c2)OCCO3)cc1 | -32% | -1.73% | 0.45%
C[C@H]1O[C@@H](O[C@H]2[C@@H](O)C[C@H](O[C@H]3[C@@H](O)C[C@H](O[C@H]4CC[C@]5(C)C6C[C@@H](O)[C@]7(C)[C@@H](C8=CC(=O)OC8)CC[C@]7(O)C6CC[C@@H]5C4)O[C@@H]3C)O[C@@H]2C)C[C@H](O)[C@@H]1O (stereo partly drawn) | 68.6% | -34.9% | -12.4%
Cc1coc2c1C(=O)C(=O)c1c-2ccc2c(C)cccc12 [Tanshinone I] | -2.3% | -6.51% | -3.83%
CC(C)n1nc(-c2ccc3oc(N)nc3c2)c2c(N)ncnc21 | 83.3% | -33.3% | -12.4%
CC(C)c1ccc(-c2cc(=O)c3ccccc3o2)cc1 | -25.6% | -5.2% | 0.225%
CCCCC1OC(=O)c2ccccc21 (stereo not drawn) [Butylphthalide] | -30.6% | 1.67% | 1.08%
Cc1c(S(=O)(=O)O)oc2c1C(=O)C(=O)c1c-2ccc2c1CCCC2(C)C [sodium-tanshinone-ii-a-sulfonate] | 20.9% | 4.38% | -1.25%
c1cncc(CN2CCC(n3ncc4c(N5CCOCC5)nc(-c5ccc6[nH]ccc6c5)nc43)CC2)c1 | 30.4% | -26.4% | -11.3%
CC(C)CCN1c2nc(Nc3cc(F)c(O)c(F)c3)ncc2N(C)C(=O)C1C (stereo not drawn) | -50.7% | -32.3% | -11.3%

Compound | inhibition of IKZF1 HTRF signal [1] | relative growth in counter assay (HEK293FT dCK*-only) | relative growth recovery (HEK293FT dCK*-IKZF1)
CC[C@]1(O)C[C@H]2CN(CCc3c([nH]c4ccccc34)[C@@](C(=O)OC)(c3cc4c(cc3OC)N(C)[C@H]3[C@@](O)(C(=O)OC)[C@H](OC(C)=O)[C@]5(CC)C=CCN6CC[C@]43[C@@H]65)C2)C1 [Vinblastine Sulfate] | -11.7% | -33.4% | -11.7%
C/C(=N\NC(=S)N1CCC1)c1ccccn1 | -11.1% | -34.6% | -12.9%
Cc1cccc(C)c1NC(=O)CN1CCN(CCCC(c2ccc(F)cc2)c2ccc(F)cc2)CC1 [lidoflazine] | -30.1% | 35.6% | 36.1%
C(=C\c1ccccc1)/CN1CCN(C(c2ccccc2)c2ccccc2)CC1 | -25.9% | -3.15% | 1.06%
Oc1c(I)cc(I)c(O)c1I [riodoxol] | -5.43% | 2.24% | -3.17%
CCCOc1ccc2nc(NC(=O)OC)[nH]c2c1 | -18.4% | -15.2% | -2.92%
CC[C@]1(O)C[C@H]2CN(CCc3c([nH]c4ccccc34)[C@@](C(=O)OC)(c3cc4c(cc3OC)N(C)[C@H]3[C@@](O)(C(N)=O)[C@H](O)[C@]5(CC)C=CCN6CC[C@]43[C@@H]65)C2)C1 [Vindesine Sulfate] | -14% | -34.3% | -11.6%
CC1(C)C(/C=C/C=C/C=C/C=C2/N(CCCCS(=O)(=O)[O-])c3ccc4ccccc4c3C2(C)C)=[N+](CCCCS(=O)(=O)[O-])c2ccc3ccccc3c21 [Cardiogreen] | -28.9% | -5.7% | 0.4%
O=C(Nc1ccc(S(=O)(=O)C(F)(F)F)cc1)C1=CCN(c2ncccc2C(F)(F)F)CC1 | -40.9% | 62.2% | 53.1%
COc1cc(NS(=O)(=O)c2ccc(N)cc2)nc(OC)n1 | -24.5% | -0.83% | -4.54%
Cc1cccc(C)c1NC(=O)C[N+](C)(C)C | -41.2% | 0.1% | -1.7%
CCc1nc(N)nc(N)c1-c1ccc(Cl)cc1 [Pyrimethamine] | -52.5% | 3.76% | -1.87%
O=C(O)C(O)Cc1ccc(O)c(O)c1 (stereo not drawn) [Sodium Danshensu] | -50.2% | 0.01% | -0.76%
OC(c1cc(C(F)(F)F)nc2c(C(F)(F)F)cccc12)C1CCCCN1 (stereo not drawn) [Mefloquine HCl] | -25.2% | -1.31% | -6.05%
CCc1ccc(OCc2ccccc2C(=O)Nc2ccc3nc(C)cc(N)c3c2)cc1 | 41.1% | -34.6% | -14.6%
COC(=O)C1=C(C)NC(C)=C([N+](=O)[O-])C1c1ccccc1C(F)(F)F (racemic) | -43.6% | -7.91% | -0.605%
CC(C)[C@H]1c2ccc(F)cc2CC[C@@]1(CCN(C)CCCc1nc2ccccc2[nH]1)OC(=O)C1CC1 | -25.9% | -31.9% | -9.29%
CN1CCN(CCCN2c3ccccc3Sc3ccc(C(F)(F)F)cc32)CC1 [Trifluoperazine  HCl] | -1.13% | 28.7% | 3.73%
OC(c1cc(C(F)(F)F)nc2c(C(F)(F)F)cccc12)C1CCCCN1 (stereo not drawn) | -31.6% | -10.6% | -7.16%
C=C1C(=O)O[C@@H]2[C@H]3O[C@]3(C)CC/C=C(\C)CC[C@@H]12 [parthenolide-(alternate-stereo)] | -27.7% | -34.4% | -12.4%
O=C(O)c1ccc(/C=C2/SC(=S)N(c3cccc(C(F)(F)F)c3)C2=O)cc1 | -26.9% | -1.87% | -0.07%

Compound | inhibition of IKZF1 HTRF signal [1] | relative growth in counter assay (HEK293FT dCK*-only) | relative growth recovery (HEK293FT dCK*-IKZF1)
CC[C@]1(O)C[C@H]2C[N@@](CCc3c([nH]c4ccccc34)[C@@](C(=O)OC)(c3cc4c(cc3OC)N(C=O)[C@H]3[C@@](O)(C(=O)OC)[C@H](OC(C)=O)[C@]5(CC)C=CCN6CC[C@]43[C@@H]65)C2)C1 [Vincristine (sulfate)] | -10.4% | -34.5% | -11.7%
CC[C@H](CO)Nc1nc(Nc2cccc(-c3ccccn3)c2)c2ncn(C(C)C)c2n1 | -29.5% | -0.26% | -2.95%
N#Cc1ccc(O[C@H]2CC[C@H](NC(=O)c3ccc(N4CCC(CN5CCN(c6cc7c(cc6F)C(=O)N(C6CCC(=O)NC6=O)C7=O)CC5)CC4)nn3)CC2)cc1Cl (stereo partly drawn) | -5.24% | 6.3% | -0.69%
CC(C)(C)C1CCc2c(sc(NC(=O)c3ccco3)c2C(=O)O)C1 (stereo not drawn) | -23.8% | -8.81% | -0.515%
CCCCC(CC)C/N=C(\N)N/C(N)=N/CCCCCC/N=C(\N)N/C(N)=N/CC(CC)CCCC (stereo not drawn) [Alexidine dihydrochloride] | 63.4% | -34.4% | -13.3%
N=c1ccn2c(n1)O[C@H]1[C@H](O)[C@@H](CO)O[C@H]12 [Cyclocytidine HCl] | -19.3% | -34% | -12.9%
COc1cc(NS(C)(=O)=O)ccc1Nc1c2ccccc2nc2ccccc12 | -14.1% | -35.1% | -13.2%
C[C@H](NCc1ccc(OCc2ccccc2F)cc1)C(N)=O [priralfinamide] | -24% | -0.94% | -2.81%
Cc1ncsc1-c1ccc(CNC(=O)[C@@H]2C[C@@H](O)CN2C(=O)[C@@H](NC(=O)COCCOCCOCCOc2ccc(-c3ccc4ncnc(Nc5ccc(OCc6cccc(F)c6)c(Cl)c5)c4c3)cc2)C(C)(C)C)cc1 | 13.3% | 18% | 4.09%
CCCCCCCCNC(C)C(O)c1ccc(SC(C)C)cc1 (stereo not drawn) | -32.8% | 7.28% | -0.84%
Fc1ccc(C(c2ccc(F)cc2)N2CCN(C/C=C/c3ccccc3)CC2)cc1 [flunarizine] | -47% | 1.76% | -0.165%
COc1cccc2c1C(=O)c1c(O)c3c(c(O)c1C2=O)C[C@@](O)(C(=O)CO)C[C@@H]3O[C@H]1C[C@H](N)[C@H](O[C@@H]2CCCCO2)[C@H](C)O1 [Pirarubicin] | 37.3% | -33.8% | -13.1%
OCCN1CCN(CCCN2c3ccccc3Sc3ccc(C(F)(F)F)cc32)CC1 [Fluphenazine  HCl] | -52.5% | 15.7% | 5.51%
O=C1CN(/N=C/c2ccc(-c3ccc([N+](=O)[O-])cc3)o2)C(=O)N1 [dantrolene] | 27.9% | -3.99% | 4.57%
O=C(O)c1cc(N=Nc2ccc(O)c(C(=O)O)c2)ccc1O [Olsalazine Na] | -197% | 1.54% | -1.08%
OCCCNc1cc(-c2ccnc(Nc3cccc(Cl)c3)n2)ccn1 | 14.5% | -34.4% | -12.8%
CSc1ccc2c(c1)N(CCC1CCCCN1C)c1ccccc1S2 (stereo not drawn) | -29% | 7.95% | -4.45%
O=C1c2ccccc2-c2n[nH]c3cccc1c23 [pyrazolanthrone] | -38.5% | -9.29% | -5.03%
COc1cccc2c(O)c3c(O)c4c(c(O)c3c(O)c12)=C(O[C@H]1C[C@H](N)[C@H](O)[C@H](C)O1)C[C@](O)(C(C)=O)C=4 [Daunorubicin HCl] | 56.3% | -34.8% | -13.9%
